Assay [1] addresses Glutathione peroxidase 1 (Homo sapiens) (UniProt P07203). Nature of the assay: Primary qHTS Assay for Inhibitors of Recombinant Selenoprotein Glutathione Peroxidase 1 (GPX1) (AID 1845191). Further: nearly all actives have a fitted effect of over 65% in size. The settings on record: recombinant GPX1, GR-coupled NADPH fluorescence, 15 min; series mostly up to 48.8 µM. A digest of the protocol: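 GR-coupled readout: NADPH consumption tracked by fluorescence, ex 340/em 450 nm, at t=0 and after 15 min at RT. Final mix 10 nM GPX1, 1 mM GSH, 0.5 mM CHP, 0.5 mM NADPH, 100 nM GR, 0.01% BSA, following 30 min enzyme–compound preincubation.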
On the technique in general: Quantitative high-throughput screening tests each substance at several concentrations.

Assay [2] deals with Phospholipid hydroperoxide glutathione peroxidase GPX4 (Homo sapiens) (UniProt P36969). Nature of the assay: Primary qHTS Assay for Inhibitors of Recombinant Selenoprotein Glutathione Peroxidase 4 (GPX4) (AID 1845192). Further: nearly all actives have a fitted effect of over 65% in size. Further: potency means the concentration at half of the fitted maximal effect. The note with it: recombinant GPX4, GR-coupled NADPH fluorescence, 15 min; series mostly up to 50 µM. A digest of the protocol:
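Steps: GPX4 plus compound, 30 min RT; add GR/GSH/NADPH master mix; start with cumene hydroperoxide; read 340/450 nm fluorescence at 0 and 15 min. Finals were 200 nM GPX4, 1 mM GSH, 0.5 mM CHP, 0.5 mM NADPH, 100 nM GR.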

Assay [3] deals with Luciferin 4-monooxygenase (Photinus pyralis) (UniProt P08659). The experiment in a line: Primary firefly luciferase (FLuc) qHTS assay for identification of artifact compounds. (AID 1845220). Further: nearly all actives have a fitted effect of over 60% in size. Further: potency means the concentration at half of the fitted maximal effect. The settings on record: purified firefly luciferase, luminescence, 5 min; series mostly up to 54.1 µM. A digest of the protocol: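 Titrated compounds were incubated 15 min at RT, protected from light, with luciferin and ATP at 10 uM; reaction started with 10 nM FLuc, luminescence imaged at 5 min, and concentration-response fitted by Hill equation.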

A short description of assay [4]: Primary fluorescence-based thiol-reactive (MSTI) qHTS assay for identification of artifact compounds. (AID 1845221). Further: nearly all actives have a fitted effect of over 65% in size. Further: potency means the concentration at half of the fitted maximal effect. The settings on record: MSTI thiol-reactivity probe, 1 h; series mostly up to 53.8 µM. The method in brief: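 A multi-concentration qHTS design tested compounds against 4 uM MSTI, pH 7.4 phosphate-buffered saline. Plates were protected from light for 1 h at room temperature before imaging fluorescence.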

Assay [5] relates to Nanoluciferase (engineered Oplophorus gracilirostris luciferase). The experiment in a line: Primary Nanoluciferase (NLuc) qHTS assay for identification of artifact compounds. (AID 1845222). Further: potency means the concentration at half of the fitted maximal effect. The note with it: NLuc-conditioned medium, Nano-Glo luminescence, 5 min; series mostly up to 54.1 µM. A digest of the protocol: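 qHTS format, against NLuc in S16 cell-conditioned medium. Nano-Glo substrate 1:100 was added after 15 min at room temperature. Luminescence was taken after a further 5 min.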

The nature of assay [6]: Primary redox qHTS assay for identification of artifact compounds. (AID 1845223). The note with it: Amplex Red/HRP redox cycling with DTT, fluorescence; series mostly up to 53.8 µM. The method in brief: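 Redox-cycling detection via DTT (250 uM final) oxidation coupled to Amplex Red (25 uM)/HRP (250 mU/mL) in HBSS. 15 min preincubation plus 30 min after DTT, room temperature. Ex/Em 525/598 nm; 4-parameter Hill fit against DMSO and 10 uM DA3003.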

Assay [7] in a line: Quantitative High-Throughput drug screen in 47 multiple myeloma cell lines against the NCATS MIPE library collection: FR4_PLB cell viability assay (AID 1918924; further: nearly all actives have a fitted effect of over 35% in size; further: potency means the concentration at half of the fitted maximal effect). The note with it: FR4_PLB myeloma cells viability, CellTiter-Glo ATP, 48 h; series mostly up to 45.8 µM. A digest of the protocol: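 We plated 500 myeloma cells per well, pinned in MIPE 4.0 compounds, and incubated for 48 hours at 37C. ATP was then quantified with CellTiter-Glo, with DMSO and media-only wells defining 100% and 0%.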
In general terms: Cellular ATP, detected with luciferase, serves as a proxy for viable cell number.

Values joined by “and” are separate entries in the source; they are usually repeats but may differ in a detail not shown here. Equal entries are not always repeated. Records with an inconclusive call do not appear. Some compounds were tested as several samples or in several runs, with calls that do not always agree. Active and inactive are the calls of the source. The call rests on the fitted dose curve; in most records, active means well fitted curve in the direction sought with a large enough effect; inconclusive means small, poorly fitted or top-dose-only effect, or another doubt; inactive means no such curve, though single readings can be large; an effect the other way counts as inactive or inconclusive.

Sequence of Glutathione peroxidase 1 (Homo sapiens) (P07203 whole entry, looked up): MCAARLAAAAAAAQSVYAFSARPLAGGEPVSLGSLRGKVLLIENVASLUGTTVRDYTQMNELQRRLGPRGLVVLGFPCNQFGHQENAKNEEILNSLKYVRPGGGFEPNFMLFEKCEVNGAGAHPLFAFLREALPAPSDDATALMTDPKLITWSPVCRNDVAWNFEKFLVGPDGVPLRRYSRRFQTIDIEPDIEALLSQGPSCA
Sequence of Phospholipid hydroperoxide glutathione peroxidase GPX4 (Homo sapiens) (P36969 whole entry, looked up): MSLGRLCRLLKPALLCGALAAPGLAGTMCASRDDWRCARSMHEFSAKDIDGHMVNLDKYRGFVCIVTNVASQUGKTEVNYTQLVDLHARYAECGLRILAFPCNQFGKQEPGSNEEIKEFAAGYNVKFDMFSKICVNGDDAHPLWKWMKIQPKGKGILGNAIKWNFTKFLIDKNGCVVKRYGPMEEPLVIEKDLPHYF

Turning to `Cn1c(=O)n(-c2ccc(C(C)(C)C#N)cc2)c2c3cc(-c4cnc5ccccc5c4)ccc3ncc21`, the Potency entry in assay [1], in assay [2], in assay [3], in assay [4], in assay [5] and in assay [6] was “inactive” each time. The Potency in assay [7] was 0.0093 µM (active).

In the case of `Nc1cc(C(F)(F)F)c(-c2cc(N3CCOCC3)nc(N3CCOCC3)n2)cn1`, the Potency entry in assay [1], in assay [2], in assay [3], in assay [4], in assay [5] and in assay [6] was “inactive” throughout. Further, the Potency in assay [7] was 0.148 µM (active).

Turning to `CC(C)c1nn(-c2c(Cl)cccc2Cl)c2nc(Cc3ccc(OCCO)cc3)[nH]c(=O)c12`, the Potency entry in assay [1], in assay [2], in assay [3], in assay [4], in assay [5] and in assay [6] was “inactive” in each case. For the same compound, the Potency in assay [7] is 0.105 µM (active).

Take `CC(C)c1noc(N2CCC(COc3ccc(-c4ccc(S(C)(=O)=O)cc4)nc3)CC2)n1`: the Potency entry in assay [1], in assay [2], in assay [3], in assay [4], in assay [5] and in assay [6] was “inactive” each time. The Potency in assay [7] is 6.62 µM (active).

Regarding `Nc1nc(Nc2ccc(S(N)(=O)=O)cc2)nn1C(=O)c1c(F)cccc1F`, the Potency result in assay [1], in assay [2], in assay [3], in assay [4], in assay [5] and in assay [6] was “inactive” in each case. The Potency in assay [7] is 4.18 µM (active).

As for `Cc1cn(-c2cc(NC(=O)c3ccc(C)c(Nc4nccc(-c5cccnc5)n4)c3)cc(C(F)(F)F)c2)cn1`, the Potency result in assay [1], in assay [2], in assay [3], in assay [4], in assay [5] and in assay [6] was “inactive” throughout. Further, the Potency in assay [7] is 20.9 µM (active).

Turning to `Cn1cc(-c2[nH]c3cc(NC(=O)[C@H](N)C4CCCCC4)cc4c3c2C=NNC4=O)cn1`, the Potency entry in assay [1], in assay [2], in assay [3], in assay [5] and in assay [6] was “inactive” each time. In addition, the Potency in assay [4] was 21.2 µM (active); in assay [7], 0.296 µM (active).

As for `Cc1c(NC(=O)OC[C@@H]2COCCN2)cn2ncnc(Nc3ccc4c(cnn4Cc4cccc(F)c4)c3)c12`, the Potency result in assay [1], in assay [2], in assay [3], in assay [4], in assay [5] and in assay [6] was “inactive” each time. Further, the Potency in assay [7] is 1.32 µM (active).

`NC(=O)Nc1cc(-c2cccc(F)c2)sc1C(=O)N[C@H]1CCCNC1`: the Potency entry in assay [1], in assay [2], in assay [3], in assay [4], in assay [5] and in assay [6] was “inactive” each time. Also, in assay [7], the Potency is 0.0833 µM (active).

For `COc1cc2c(Oc3ccc(-c4cnc(Nc5ccc(F)cc5)n(C)c4=O)cc3F)ccnc2cc1OCCCN1CCOCC1`, the Potency entry in assay [1], in assay [2], in assay [3], in assay [4] and in assay [5] was “inactive” each time. Besides, in assay [7], the Potency is 14.8 µM (active).

As for `Clc1cccc(-c2nnnn2Cc2cccnc2)c1Cl`, the Potency entry in assay [1], in assay [2], in assay [3], in assay [4] and in assay [6] was “inactive” each time.

For the compound `C[C@]1(CO)CN(c2cc(C(=O)Nc3ccc4c(c3)-c3c(c(C(N)=O)nn3-c3ccc(F)cc3)CC4)c(Cl)cn2)C[C@@]1(C)CO`, the Potency result in assay [1], in assay [2], in assay [3], in assay [4], in assay [5] and in assay [6] was “inactive” in each case.

In the case of `Cc1ccc(C(=O)Nc2cccc(C(F)(F)F)c2)cc1-c1ccc2nc(NCCN3CCOCC3)ncc2c1`, the Potency entry in assay [1], in assay [2], in assay [3], in assay [4], in assay [5] and in assay [6] was “inactive” each time. The Potency in assay [7] was 10.5 µM (active).

As to `C[C@]12CC[C@H](O)CC1=CCC1C2CC[C@]2(C)C(n3cnc4ccccc43)=CCC12` (stereo partly drawn), the Potency result in assay [1], in assay [2], in assay [3], in assay [4], in assay [5] and in assay [6] was “inactive” each time.

On to `CNC(=O)c1c(F)cccc1Nc1nc(Nc2cc3c(cc2OC)CCN3C(=O)CN(C)C)nc2[nH]ccc12`, for which the Potency entry in assay [1], in assay [2], in assay [3] and in assay [5] was “inactive” throughout. Besides, the Potency in assay [4] was 1.06 µM (active); in assay [7], 10.5 µM (active).

Take `O=C(c1cncc(Br)c1)N1CCC(N2CCCC2)CC1`: the Potency result in assay [1], in assay [2], in assay [3], in assay [4], in assay [5] and in assay [6] was “inactive” in each case. Besides, in assay [7], the Potency entry is “inactive”.

As for `Cc1ccc(NC(=O)C2(c3ccc4c(c3)OC(F)(F)O4)CC2)nc1-c1cccc(C(=O)O)c1`, the Potency result in assay [1], in assay [3], in assay [4], in assay [5] and in assay [6] was “inactive” in each case. The Potency result in assay [2] is “inactive and 14.1 µM (active)”; in assay [7] it was 0.0469 µM (active).

Consider `Fc1cc(-c2cccc3ncc(-c4cnn(C5CCNCC5)c4)nc23)cc(F)c1CN1CCOCC1`, for which the Potency result in assay [1], in assay [2], in assay [3], in assay [4] and in assay [5] was “inactive” in each case. Besides, the Potency in assay [7] was 18.7 µM (active).

With `COc1ccc(C(=O)CC2(O)C(=O)Nc3c(Cl)ccc(Cl)c32)cc1` (stereo not drawn), the Potency entry in assay [1], in assay [2], in assay [3], in assay [4], in assay [5] and in assay [6] was “inactive” in each case. Moreover, the Potency in assay [7] was 0.833 µM (active).

As for `COc1cccc(-c2ccc(NC(=O)C3=C(C(=O)O)CCC3)c(F)c2)c1`, the Potency result in assay [1], in assay [2], in assay [4] and in assay [6] was “inactive” in each case. Moreover, the Potency in assay [3] was 5.36 µM (active); in assay [5] it was 12 µM (active).

Regarding `COc1cc2nccc(Oc3ccc(NC(=O)C4(C(=O)Nc5ccc(F)cc5)CC4)cc3)c2cc1OC`, the Potency entry in assay [1], in assay [2], in assay [3], in assay [4], in assay [5] and in assay [6] was “inactive” throughout. For the same compound, in assay [7], the Potency was 26.4 µM (active).

Consider `CCN(CC)CCNC(=O)c1ccc2nc(-c3ccccc3)c(-c3ccc(CN4CCC(n5c(=O)[nH]c6ccccc65)CC4)cc3)nc2c1`, for which the Potency entry in assay [1], in assay [2], in assay [3], in assay [4], in assay [5] and in assay [6] was “inactive” each time. Further, in assay [7], the Potency was 14.8 µM (active).

With `CC(C)(O)CCc1ccc(OCc2cc(-c3cccc(OC(F)F)c3)c3ncccc3c2)cc1`, the Potency entry in assay [1], in assay [2], in assay [4], in assay [5], in assay [6] and in assay [7] was “inactive” in each case. For the same compound, the Potency in assay [3] was 13.5 µM (active).

Turning to `Cc1cc(Nc2cc(CN3CCOCC3)c3nc(C)c(Cc4ccc(Cl)cc4F)n3n2)n[nH]1`, the Potency result in assay [1], in assay [2], in assay [3] and in assay [6] was “inactive” in each case. Moreover, the Potency in assay [7] is 7.43 µM (active).

For the compound `CNc1nccc(-c2cccnc2Oc2cc(C(=O)Nc3cccc(C(F)(F)F)c3)ccc2C)n1`, the Potency result in assay [1], in assay [2], in assay [4], in assay [5] and in assay [6] was “inactive” in each case.

With `OCc1ccc(-c2ccc(-c3ccc(CO)s3)o2)s1`, the Potency entry in assay [1], in assay [2] and in assay [6] was “inactive” in each case. The Potency in assay [3] was 1.31 µM (active); in assay [4] it was 2.6 µM (active).

Turning to `CCNC(=O)Nc1ccc2ncc(Nc3ccc(C)cc3)nc2n1`, the Potency result in assay [1], in assay [2], in assay [3], in assay [4] and in assay [6] was “inactive” each time.
